Bioassay records as filed in PubChem BioAssay.
LASV entry inh = blocks Lassa virus binding to or entry into cells; Lassa virus pseudotype entry inhibition, cell reporter; Potency, µM (titrated, usually from 37.9 µM), inactives show top-dose activity change, negative = inhibition, most hits filed as inhibitors; hit rate 1.2% among 300,000; AID 540256; calls by dose curve; tested in HEK293 cells; further: potency means the concentration at half of the fitted maximal effect; nearly all actives have a fitted effect of over 50% in size
HCMV inh = inhibitors of human cytomegalovirus; HFF cells, HCMV-luciferase reporter, 72 h; hits give low values; activity change, negative = inhibition, % at 57.5 µM; hit rate 4.5% among 410,000; AID 1259415; in the data active means activity change below about -60%; inconclusive means no clear call, values can overlap the other calls; inactive means above about -39%
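Two-dose cell screen: HFF monolayers treated with compounds and infected with luciferase-expressing HCMV at 1 PFU/cell, 72 h at 37C, then lysed for luciferase measurement.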
Vaccinia mCherry = inhibitors of vaccinia virus infection (mCherry reporter signal) | Vaccinia virus mCherry reporter infection, fluorescence | Potency, µM (highest dose often 36.5 µM), inactives show top-dose activity change, negative = inhibition, hits mostly inhibitors | hit rate 0.63% among 310,000 | AID 720579; calls by dose curve; tested in A549 cells; further: potency means the concentration at half of the fitted maximal effect; nearly all actives have a fitted effect of over 35% in size
HCV inh = inhibitors of hepatitis C virus infection; Huh7.5.1 HCVcc-Cre infection, luciferase reporter, 44 h; Potency, µM (highest dose often 41.8 µM), without a hit: at the top dose activity change, negative = inhibition, hits mostly inhibitors; hit rate 3.4% among 340,000; active means well fitted inhibition curve with a large enough effect; inconclusive means small, poorly fitted or top-dose-only effect, or another doubt; inactive means no such curve, though single readings can be large or run the other way; further: potency means the concentration at half of the fitted maximal effect
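Reporter virus HCVcc-Cre (~0.5 moi) infects cells exposed to compound; seeding density 1,000 cells/well with 4 h settling beforehand. Luminescence, 15 sec read, taken 44 h post-infection following a 15 min RT substrate incubation.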
Vaccinia Venus = vaccinia inhibition (Venus reporter); Vaccinia virus Venus reporter expression, fluorescence; Potency, µM (top dose mostly 36.5 µM), without a hit: top-dose activity change, negative = inhibition, most hits filed as inhibitors; hit rate 0.46% among 330,000; calls by dose curve; tested in A549 cells; further: potency means the concentration at half of the fitted maximal effect; nearly all actives have a fitted effect of over 30% in size
MARV entry inh = blocks Marburg virus binding to or entry into cells. Potency, µM (series often up to 37.8 µM), inactives show at the top dose activity change, negative = inhibition, usual class: inhibitors. Marburg virus pseudotyped entry inhibition, cell reporter. hit rate 1.8% among 300,000; calls by dose curve; tested in HEK293 cells; further: potency means the concentration at half of the fitted maximal effect
An asterisk follows results filed as active; i = inactive; ? = inconclusive; . = no result given; ! = not active in a repeat; [ ] = remark or other dose. Most compounds without a hit are left out; they make up all but 7.8% or so of the library. On the % scale 0 is the no-effect control and ±100 the full control effect.

SMILES | LASV entry inh | HCMV inh | Vaccinia mCherry | HCV inh | Vaccinia Venus | MARV entry inh
CCC(C)n1c(O)c(C=NCCc2ccccc2)c(=O)[nH]c1=S (stereo not given) | . | 9 | . | 3% | . | .
COc1cccc2c3c(c(C)nc12)CCN3c1ccccc1 | -26% | -78* | -6% | ? | -10% | ?
CCCCn1c(SCC(=O)Nc2cccc(OC)c2)nc2ccc(N3CCOCC3)cc2c1=O | 7% | -20 | . | 8.9µM*! | . | ?
CCN(CC)c1ccc(/C=C(\C#N)C(=O)NCc2ccco2)cc1 | . | ? | . | -28% | . | .
Cn1c(CNC(=O)CSc2nc(-c3cccc(Cl)c3)nc3cc(=O)[nH]n23)nc2ccccc21 | ? | 17 | 4% | . | 4% | .
CCCOc1ccc(C(=O)Nc2nc(C)c(Cc3ccc4c(c3)OCO4)s2)cc1 | 10% | ? | ? | 3.5µM* | 10µM* | 35%
CCn1c(SCC(=O)N2CCN(c3ccccc3)CC2)nnc1-c1cc2cc(Cl)ccc2o1 | -10% | -80* | -7% | ? | -15% | -22%
NS(=O)(=O)c1ccc(CCNc2nc(CN3CCCCC3)nc3sc4c(c23)CCC4)cc1 | -21% | -11 | . | ? | . | 21µM*
O=C(CCCN1C(=O)S/C(=C\c2ccccc2)C1=O)NNC(=O)c1ccccc1O | ? | -83* | -3% | ? | -7% | 1.8µM*
Cc1ccc(NC(=O)c2oc3ccccc3c2NC(=O)c2cc3ccccc3o2)cc1 | -2%[46.1 µM] | -22 | -11% | . | -5% | ?
CNc1nc2cnc(Nc3cccc(C(F)(F)F)c3)cc2n1Cc1ccc(OC)c(OC)c1 | . | 20 | . | . | . | .
O=C1NC(Cc2ccccc2)c2nc3ccc(Cl)cc3c(=O)n2-c2cc3ccccc3cc21 (stereo not given) | . | 0 | i | . | -22% | .
COC(=O)N[C@@H](C=Cc1ccccc1)C(C(=O)OC)=C(C)NCc1ccccc1 | . | . | . | . | . | -22%[14.2 µM]
CCC(COC)NC(=O)c1cnn(-c2ncc3c(n2)-c2ccccc2CCC3)c1C (stereo not given) | . | . | -2% | . | -17% | .
CCCC(=O)N(C1CC(C)C(C#N)(C#N)C1(C#N)C#N)N(C)C (stereo not given) | ? | -90* | i | ? | -12% | ?
CCOc1ccc(-n2c(C)c(C(C)=O)c(C(C)=O)c2C)cc1 | 1% | ? | . | 2% | -27% | -1%
COC(=O)C1=C(C)N(Cc2ccccc2)C(=NCCc2cccnc2)NC1c1ccccc1 (stereo not given) | . | . | . | . | . | -11%[14.2 µM]
CCOc1ccc(S(=O)(=O)N(C(C)=O)c2ccc3oc(C)c(C(=O)OC)c3c2)cc1 | ? | -62* | ? | . | ? | ?
NC(=O)c1ccc(N2CCN(S(=O)(=O)c3ccccc3)CC2)c([N+](=O)[O-])c1 | 2µM* | -90* | 0% | 2.8µM* | 2% | -27%[46.1 µM]
O=C1C[C@H](c2ccccc2)n2nc(N3C(=O)c4ccccc4C3=O)nc2N1 | . | . | . | . | . | 3%
Cn1cccc1/C=N/N1CCN(Cc2ccccc2Cl)CC1 | 20%[46.1 µM] | 7 | -16% | 0.32µM* | -24% | 23%[46.1 µM]
O=C(Nc1ccc2nc(SCC(=O)N3CCCc4ccccc43)sc2c1)c1cccc(Cl)c1 | -11%[46.1 µM] | 48 | -19% | . | -21% | ?
Cc1nc2ccccn2c1C(=O)N/N=C/c1cc(C)n(-c2ccc(Br)cc2)c1C | -17% | ? | . | 4µM* | . | ?
Cc1cc(C)c(C#N)c(Nc2ccc3c(c2)OCCO3)n1 | . | 93 | 6% | 2% | 0% | .
COc1cccc(CNC(=O)CCn2c(=O)c3cccn3c3cccnc32)c1OC | 5%[46.1 µM] | ? | -6% | . | -6% | .
SMILES | LASV entry inh | HCMV inh | Vaccinia mCherry | HCV inh | Vaccinia Venus | MARV entry inh
CCOC(=O)C(C)On1c(-c2ccccc2)nc2ccc([N+](=O)[O-])cc21 (stereo not given) | 2% | -18 | . | ? | -12% | -3%
Cc1cccc(Cn2cccc2CNS(=O)(=O)c2ccccc2F)c1 | -2%[46.1 µM] | 2 | -1% | . | 22% | .
CC(C)N(Cc1nc(-c2ccccc2)no1)C(=O)c1ccc([N+](=O)[O-])cc1 | . | 10 | -12% | 22µM* | -21% | .
COc1ccc(/C=C/C(=O)Nc2cccc(S(=O)(=O)N3CCCC3)c2)cc1OC | ? | ? | i | 10µM* | -21% | ?
CCOC(=O)C1NNN2C3CCCCC3C(N3CCN(C4CCCCC4)CC3)NC12 (stereo not given) | . | . | . | . | . | 5%[46.1 µM]
Cc1ccc2occ(CC(=O)N(Cc3ccc(C(C)C)cc3)C3CCS(=O)(=O)C3)c2c1 (stereo not given) | -11%[46.1 µM] | 9 | -10% | . | -16% | ?
Cc1cc(C(=O)CSc2ncnc3ccccc23)c(C)n1C1CC1 | -1% | -10 | i | 10µM* | -12% | 10%
